Holding throughout (assay): growth (OD600 after 10 h); higher = more growth (less inhibition)
The subject of assay [1] is E. coli TESEC Alr+ wild-type control. To be noted: compound 0.1 mM; raw OD600 reference: median of DMSO wells 0.241, cell-free background 0.041. As for the experimental part: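 TESEC Mtb Alr E. coli, or the Alr+ wild-type control, in 384-well plates with Prestwick library compounds at 0.1 mM and 1% DMSO, across arabinose induction levels of 1E3 to 1E7 nM. Growth is read as OD600 after 10 h at 37 °C in triplicate biological replicates.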

Assay [2] deals with E. coli TESEC Mtb Asd. To be noted: compound 0.1 mM. As for the experimental part: (§1)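 TESEC E. coli strains in which the native enzyme is deleted and replaced by arabinose-inducible Mtb Asd, DapB, CysH or TrpD, each grown in its selective medium. Strains were screened against the Prestwick library at 0.1 mM and 1% DMSO in 384-well format at low and high arabinose induction. Growth is read as OD600 after 10 h in triplicate.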

Assay [3] concerns E. coli TESEC Mtb DapB. To be noted: compound 0.1 mM. How it is done: as §1
For assay [4], the system named is E. coli TESEC Alr+ wild-type control. To be noted: compound 0.1 mM; raw OD600 reference: median of DMSO wells 0.49, cell-free background 0.052. How it is done:
(§2)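 TESEC Mtb Alr E. coli (ΔaraC ΔtolC ΔentC Δalr ΔdadX, arabinose-inducible Mtb Alr) or the Alr+ wild-type control strain, grown in defined M9-fructose medium without D-alanine in 96-well plates with Prestwick library compounds at 0.1 mM and 1% DMSO. Low Alr induction is 0.1 µM arabinose and high induction is 10 mM arabinose.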

The test system of assay [5] is E. coli TESEC Mtb Alr. To be noted: compound 0.1 mM. How it is done:
as §2

Setting [6] is: arabinose induction (level): High, raw OD600 reference: median of DMSO wells 0.331, cell-free background 0.041.
Setting [7] is: arabinose induction (level): Low, raw OD600 reference: median of DMSO wells 0.417, cell-free background 0.041.
Where [8] appears, read: arabinose induction (level): High, raw OD600 reference: median of DMSO wells […], cell-free background 0.041.
Where [9] appears, read: arabinose induction (level): Low, raw OD600 reference: median of DMSO wells 0.227, cell-free background 0.041.
Setting [10] is: arabinose 100 nM, raw OD600 reference: median of DMSO wells 0.413, cell-free background 0.052.
The mark [11] stands for this setting: arabinose 10000000 nM, raw OD600 reference: median of DMSO wells […], cell-free background 0.052.

Structures can show the parent of a compound that is named as a salt. ± gives the standard deviation of the averaged measurements.

As for `CCn1cc(C(=O)O)c(=O)c2cnc(N3CCCC3)nc21` [Piromidic acid], the growth in assay [1] was determined as 0.228 ± 0.0041; in assay [2] (setting [6]), 0.288 ± 0.037; in assay [2] (setting [7]), 0.432 ± 0.015; in assay [3] (setting [8]), 0.208 ± 0.016; in assay [3] (setting [9]), 0.239 ± 0.025; in assay [4], 0.144 ± 0.003. The growth in assay [5] (setting [10]) came out at 0.12 ± 0.021; in assay [5] (setting [11]), 0.105 ± 0.015.
On to `O=C1C(=O)c2ccccc2C(O)=C1C1CCC(c2ccc(Cl)cc2)CC1` (stereo unspecified) [Atovaquone], for which the growth is 0.171 ± 0.0064 in assay [1]; 0.271 ± 0.12 in assay [2] (setting [6]); 0.23 ± 0.017 in assay [2] (setting [7]); 0.199 ± 0.009 in assay [3] (setting [8]); 0.204 ± 0.015 in assay [3] (setting [9]); 0.545 ± 0.044 in assay [4]. The values for the growth in assay [5] (setting [10]) and in assay [5] (setting [11]) were 0.442 ± 0.023 and 0.231 ± 0.025, respectively.
Take `CC(C)NC[C@@H](O)COc1cccc2ccccc12` [(R)-Propranolol hydrochloride]: the growth stood at 0.205 ± 0.01 in assay [1]; 0.263 ± 0.076 in assay [2] (setting [6]); 0.2622 ± 0.0023 in assay [2] (setting [7]); 0.193 ± 0.01 in assay [3] (setting [8]); 0.212 ± 0.027 in assay [3] (setting [9]); 0.58 ± 0.019 in assay [4]. Besides, the growth came out at 0.4273 ± 0.0035 in assay [5] (setting [10]) and 0.326 ± 0.012 in assay [5] (setting [11]).
Turning to `CO[C@@H]1[C@@H](OC(N)=O)[C@@H](O)[C@H](Oc2ccc3c(O)c(NC(=O)c4ccc(O)c(CC=C(C)C)c4)c(=O)oc3c2C)OC1(C)C` [Novobiocin sodium salt], the growth was found to be 0.0431 ± 0.00086 in assay [1]; 0.0533 ± 0.0015 in assay [2] (setting [6]); 0.0535 ± 0.0063 in assay [2] (setting [7]); 0.05077 ± 0.0005 in assay [3] (setting [8]); 0.0501 ± 0.00055 in assay [3] (setting [9]); 0.0556 ± 0.0007 in assay [4]. Further, the growth amounted to 0.0617 ± 0.0036 in assay [5] (setting [10]) and 0.052 ± 0.0006 in assay [5] (setting [11]).
For the molecule `Nc1nc(=O)n([C@@H]2CS[C@H](CO)O2)cc1F` [(-)-Emtricitabine], the growth in assay [1] amounted to 0.238 ± 0.0098; in assay [2] (setting [6]), 0.291 ± 0.092; in assay [2] (setting [7]), 0.419 ± 0.09; in assay [3] (setting [8]), 0.192 ± 0.024; in assay [3] (setting [9]), 0.218 ± 0.011; in assay [4], 0.572 ± 0.0088. For the same molecule, the figures for the growth in assay [5] (setting [10]) and in assay [5] (setting [11]) were 0.412 ± 0.0087 and 0.337 ± 0.012, respectively.
Turning to `Cc1c(N(C)C)c(=O)n(-c2ccccc2)n1C` [Amidopyrine], the growth in assay [1] worked out at 0.242 ± 0.0096; in assay [2] (setting [6]), 0.373 ± 0.017; in assay [2] (setting [7]) it was 0.41 ± 0.042; in assay [3] (setting [8]), 0.21 ± 0.017; in assay [3] (setting [9]) it was 0.254 ± 0.056; in assay [4], 0.462 ± 0.039. In addition, the growth was determined as 0.412 ± 0.0055 in assay [5] (setting [10]) and 0.365 ± 0.037 in assay [5] (setting [11]).
Consider `CC(=O)Oc1cc(C(C)C)c(OCCN(C)C)cc1C` [Moxisylyte hydrochoride], for which the growth was 0.219 ± 0.0037 in assay [1]; 0.297 ± 0.046 in assay [2] (setting [6]); 0.441 ± 0.041 in assay [2] (setting [7]); 0.171 ± 0.0028 in assay [3] (setting [8]); 0.247 ± 0.053 in assay [3] (setting [9]); 0.533 ± 0.029 in assay [4]. Moreover, the growth in assay [5] (setting [10]) was 0.41 ± 0.0064; in assay [5] (setting [11]), 0.242 ± 0.13.

For the origin of these results see the supplement of paper PMC9262897, “Low-cost anti-mycobacterial drug discovery using engineered E. coli” (Nature Communications, 2022).
